Results taken from PubChem BioAssay AID624296 (National Center for Advancing Translational Sciences (NCATS), 2012).
Among all 350,000 compounds or so, about 9,900 (2.8%) were called active. Roughly 15% stayed inconclusive and do not appear here. For the sample, actives were picked, then their nearest neighbours and some compounds at random. A number with no mark means an inactive call. Calls follow the shape of the dose curve; as a rule, active = well fitted activation curve with a large enough effect; inconclusive = small, poorly fitted or top-dose-only effect; inactive = no such curve, though single readings can be large or run the other way.

experiment: A quantitative high throughput screen for small molecules that induce DNA re-replication in MCF 10a normal breast cells.; also: nearly all actives have a fitted effect of over 50% in size; as to activity, positive = re-replication: % of control where 0% means no effect; settings: MCF 10A DNA re-replication, Hoechst nuclear intensity, 48 h; series mostly up to 46.1 µM; activity, positive = re-replication: at the top concentration
Potency is read from the fitted curve at half-maximal effect.

Compound | activity, positive = re-replication | Potency
FC(F)(F)c1nnc2ccc(N3CCN(c4ccccc4)CC3)nn12 | -15.9% | –
O=C1COc2ccc(C(=O)CSc3ccc(Br)cc3)cc2N1 | -6.85% | –
CCN(CC)c1ccc(/C=N/NC(=O)CNC(=O)c2cccnc2)cc1 | 2.8% | –
COc1ccc(N(C(=O)c2snc(C(N)=O)c2N)C(C(=O)NC2CCCC2)c2ccco2)cc1OC (stereo not drawn) | 4.32% | –
CCOc1ccccc1/C=N/Nc1nc2ccccc2o1 | 1.17% | –
COc1cc(OC)c(C(=O)Nc2ccccc2-c2ccccc2)cc1OC | – | 18.4 µM (active)
O=C1c2cccc3c([N+](=O)[O-])ccc(c23)C(=O)N1CC1CCCO1 (stereo not drawn) | – | 18.4 µM (active)
C[C@]12CCC(=O)C=C1C=CC1C2CC[C@@]2(C)C1CC[C@@]21CCC(=O)O1 (stereo partly drawn) | -1.52% | –
CCCc1ccc(-c2c(C)sc(NC(=O)c3ccnn3C)c2C#N)cc1 | – | 16.4 µM (active)
CCC1(CC)NC(=O)N(CC(=O)OCC(=O)c2cc(C)c(C)cc2C)C1=O | 3.4% | –
CC(=O)Nc1ccc(NC(=O)c2sc3nc4c(c(-c5ccc(C)cc5)c3c2N)CCC4)cc1 | – | 5.8 µM (active)
CCOc1ccc(-c2n[nH]c(C)c2-c2ccccn2)c(O)c1 | 25.8% | –
Cc1cc(NC(=O)CSc2nc3cc(Cl)ccc3c(=O)n2Cc2ccco2)no1 | – | 18.4 µM (active)
Cc1ccc(C)c(S(=O)(=O)N2CCN(c3ncnc4sccc34)CC2)c1 | – | 18.4 µM (active)
Cc1cc(NC(=O)COc2ccc(Cl)cc2Cl)n(CCC#N)n1 | -12.1% | –
COc1ccc(CCN2CC(C(=O)OCC(=O)NCc3ccccc3Cl)CC2=O)cc1OC (stereo not drawn) | 9.97% | –
CCN(CC(=O)Nc1c(F)cccc1F)C(=O)Cc1cccs1 | -4.02% | –
CCc1nnc(NC(=O)CCCSc2nc3ccccc3[nH]2)s1 | 0.183% | –
CC(C)(C)OC(=O)C[C@@H]1C/C=C\C[C@@H](CC(=O)N[C@H](CO)Cc2ccccc2)C(=O)NC[C@@H](c2ccccc2)OC1=O | 0.345% | –
O=C(/C=C/c1cn(-c2ccccc2)nc1-c1ccc2c(c1)OCCO2)NCCCN1CCOCC1 | 10% | –
CCOc1ncccc1C(=O)OCC(=O)Nc1cccc(S(=O)(=O)N2CCCCCC2)c1 | 16.2% | –

Compound | activity, positive = re-replication | Potency
CC(C)(C)OC(=O)NCCCCCNC(=O)c1nc[nH]c1C(=O)NCc1ccccc1 | 19.9% | –
COc1ccc(S(=O)(=O)N2CCN(c3cnccn3)CC2)cc1 | 2% | –
COc1ccccc1C(=O)NCC(=O)OCC(=O)NNC(=O)c1ccc(Br)cc1 | -1.96% | –
Cc1ccc(S(=O)(=O)N2CCC(C(=O)N3CCCCCCC3)CC2)cc1 | -11.9% | –
O=C1c2ccccc2C(=O)C1c1ccccc1F | 1.07% | –
Cc1ccc(-n2c(SCC(=O)NCCC3=CCCCC3)nc3n[nH]c(C)c3c2=N)cc1Cl | – | 16.4 µM (active)
CCCc1cc(=O)oc2cc(OCC(=O)Nc3ccc(CN4CCOCC4)cc3)c(Cl)cc12 | 0.913% | –
CCN(CC)S(=O)(=O)c1cc(C(=O)Nc2cc(S(=O)(=O)N3CCOCC3)ccc2N2CCCC2)ccc1F | -0.679% | –
CCCCN(CCCC)CC(O)Cn1c2ccccc2c(=O)c2ccccc21 (stereo not drawn) | – | 18.4 µM (active)
CCOC(=O)C1=C(C)NC(=O)NC1c1ccccc1 (stereo not drawn) | -2.24% | –
COc1ccc(-c2oc(/N=C/N3CCCC3)c(C#N)c2-c2ccc(OC)cc2)cc1 | 4.62% | –
COc1ccc(-c2ccc3c(c2)[C@@H]2C[C@H](N(C)S(=O)(=O)c4ccccc4)[C@H]([C@H](C)O)C(=O)N2CC3)cc1 | -0.341% | –
Cc1cc(C)nc(N/N=C/c2ccncc2)n1 | -13.2% | –
O=C(NCc1ccc2c(c1)OCO2)c1cc(F)c(F)cc1Cl | -0.612% | –
O=C(NCC1CCCCC1)NCC1CCCCC1 | -1.83% | –
CC(=O)Nc1ccc(NC(=O)C(NS(=O)(=O)c2ccc3c(c2)OCCO3)C(C)C)cc1 (stereo not drawn) | -0.353% | –
O=C(Nc1ccccc1-c1ccccc1)c1ccccc1[N+](=O)[O-] | 17.7% | –
COC(C[C@H](O)CC(=O)[C@@H](C)OCc1ccccc1)OC | -5.01% | –
CC1C(=O)N(Cc2ccccc2)c2ccccc2N1C(=O)c1ccccc1 (stereo not drawn) | 1.1% | –
CCC(=O)c1ccc(OCC(=O)N(CC)CC2COc3ccccc3O2)cc1 (stereo not drawn) | 2.74% | –
COc1ccc(-c2ccc3c(c2)C2CC3CCN2CCC#N)cc1 (stereo not drawn) | 1.97% | –

Compound | activity, positive = re-replication | Potency
O=C(c1[nH]ncc1-c1ccc(Cl)cc1)C1CO1 (stereo not drawn) | – | 3.66 µM (active)
O=C(NCc1ccncc1)C(=O)NCC1OCCN1S(=O)(=O)c1ccc(Br)cc1 (stereo not drawn) | – | 18.4 µM (active)
CCOC(=O)CSc1nnc(NC(=O)c2cccc(S(=O)(=O)N3CCCC3)c2)s1 | 1.71% | –
CCOC(=O)C1=C(CN2CCc3ccccc32)NC(=O)NC1c1ccc(Cl)cc1 (stereo not drawn) | – | 14.6 µM (active)
CCCCOC(=O)Cn1c(=O)n(CC(=O)OCCCC)c2cc(C)ccc21 | 7.6% | –
Cc1csc(NC(=S)Nc2cccc(Cl)c2)n1 | – | 20.6 µM (active)
S=c1[nH]nc(-c2ccco2)n1/N=C/c1ccccc1 | -5.89% | –
CCC1(C)Cc2c(sc3nc4n(c(=O)c23)CCCS4)CO1 (stereo not drawn) | 9.25% | –
COc1cccc(/C=N/Nc2cc(C)nc(-c3ccccc3O)n2)c1O | 4.07% | –
COc1ccc(N(Cc2cc3cc(OC)ccc3[nH]c2=O)S(C)(=O)=O)cc1 | 2.63% | –
COc1ccc(C2=Nn3c(nnc3-c3ccccc3OC)SC2)cc1OC1CCCC1 | – | 0.651 µM (active)
O=C(N[C@@H](Cc1c[nH]c2ccccc12)C(=O)O)OCC1c2ccccc2-c2ccccc21 | 10.8% | –
Nc1nnc2c(C(F)(F)F)nc3ccccc3n12 | -1.13% | –
O=C1COc2c1ccc(O)c2O | -41.8% | –
CC1CCCCC12NC(=O)N(CC(=O)N1CCN(c3ccccc3)CC1)C2=O (stereo not drawn) | 0.565% | –
Cc1ccc(S(=O)(=O)Nc2nc(C)cc(N/N=C/c3ccc(O)cc3)n2)cc1 | -0.365% | –
CCC1=Nc2cc(C(=O)NCCN3CCCC3)ccc2Sc2ccc(C)cc21 | 17% | –
CC(=O)c1c(C)oc2ccc(NS(=O)(=O)c3ccc(C(=O)O)cc3)cc12 | 0.106% | –
Cn1c(=O)c2c(ncn2CC(=O)N2CCN(c3ccccc3)CC2)n(C)c1=O | 0.0795% | –
Cc1cccc(NS(=O)(=O)c2ccc(C)c(C(=O)NCc3cccnc3)c2)c1 | 6.28% | –
O=C(CN1CCCSc2ccccc21)N1CCN(S(=O)(=O)c2ccccc2)CC1 | 13.1% | –
